Laboratory results as given in PubChem BioAssay (NCI).
About 83,000 compounds went through this panel and 20% of them were active in at least one assay; those are over-represented in the sample as a whole.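 48-hour exposure, single concentration, 96-well plates; percent growth endpoint where 0 means no net growth. Active: below 10.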 Active and inactive are the calls of the source.

Test system: SK-OV-3 ovarian
Experiment: NCI-60 one-dose screen, 48 h (100 = growth as untreated, 0 = no growth, -100 = all killed)
Conditions: 10 µM unless noted

| Compound | growth |
| --- | --- |
| O=C(NNc1nc2cc(C(F)(F)F)ccc2n2cccc12)c1cnccn1 | -88.2% (active) |
| Cc1cccc(NC(=O)[C@]23CCC(C)(C)CC2C2=CCC4[C@@]5(C)C[C@@H](O)[C@H](O)[C@@](C)(CO)C5CC[C@@]4(C)[C@]2(C)CC3)c1 (stereo partly drawn) | 36.9% (inactive) |
| CCCCSc1nc(NCCc2c[nH]c3ccccc23)c(C#N)c(-c2ccc(F)cc2)n1 | 83% (inactive) |
| COc1ccc(-c2ccnc(SCc3cc4cc(Cl)ccc4[nH]c3=O)n2)cc1 | -2.33% (active) |
| O=c1[nH]c2ccccc2cc1CSc1nccc(-c2ccc3ccccc3c2)n1 | 84.3% (inactive) |
| CCCCCCCCc1ccc(S(=O)(=O)Nc2ccc(CC)cc2C(=O)O)cc1 | 106% (inactive) |
| COc1cc(OC)c2c3nc4cc(C)c(C)cc4nc3n(CCN(C)C)c2c1 | 103% (inactive) |
| N#Cc1c(-c2cccc(O)c2O)cc(-c2ccc3ccccc3c2)[nH]c1=O | 77.6% (inactive) |
| O=c1[nH]n(C(=S)N/N=C/c2ccccc2Cl)c(=O)c2ccccc12 | 23.4% (inactive) |
| COc1ccc(C(=O)/C=C/c2cccc(Cl)c2Cl)cc1S(N)(=O)=O | 43.3% (inactive) |
| COc1ccc(C(=O)/C=C/c2cccnc2)cc1S(N)(=O)=O | 88.1% (inactive) |
| Cc1cc2nc3c4ccccc4n(CC4=NCCN4)c3nc2cc1C | 15.6% (inactive) |
| CCCCCCCCc1ccc(C(=O)Nc2cccc(P(=O)(O)O)c2)cc1 | 112% (inactive) |
| Cc1cc2nc3c([nH]c2cc1C)c1ccc(=O)cc1n3CCN(C)C | 63.7% (inactive) |
| O=C(c1ccc(Cl)cc1)c1ccc(OCCCN2CCN(c3ccncc3)CC2)cc1 | 34.8% (inactive) |
| CCCCSc1nc(NCCc2c[nH]c3ccccc23)c(C#N)c(-c2ccccc2)n1 | 76.6% (inactive) |
| O=C1N/C(=N\c2nccs2)S/C1=C\C=C/c1ccccc1 | 77.7% (inactive) |
| CC(=O)OC[C@@]1(C)C2CC[C@]3(C)C(CC=C4C5CC(C)(C)CC[C@]5(C(=O)Nc5cccc(C)c5)CC[C@]43C)[C@@]2(C)C[C@@H](OC(C)=O)[C@@H]1OC(C)=O (stereo partly drawn) | 59.7% (inactive) |
| COc1ccc(C(SCCNCc2cc(N(C)C)ccn2)(c2ccccc2)c2ccccc2)cc1 | -5.07% (active) |

| Compound | growth |
| --- | --- |
| O=c1onc(-c2cc3ccccc3nc2Cl)n1-c1cccc2ccccc12 | 34.4% (inactive) |
| COc1ccc(C2=NN(c3ccccc3)C(c3ccc(OCc4ccccc4)c(OC)c3)C2)cc1OC (stereo not drawn) | 98.1% (inactive) |
| Nc1n[nH]c2cccc(C#Cc3cccc(NC(=O)c4cccc(Cl)c4)c3)c12 | 15.7% (inactive) |
| O=C(Cn1c2c(sc1=O)[C@H]1[C@@H](O)[C@@H](O)[C@H](O)[C@@H]1CS2)N1CCOCC1 | 94.1% (inactive) |
| CC(=O)Nc1cccc(Nc2nc(N[C@H]3CCCc4ccccc43)c3ccccc3n2)c1 | 91.6% (inactive) |
| N/C(=N\c1nc2ccccc2s1)NC(=O)NCCCCCCO | 59.1% (inactive) |
| COc1ccc2c(c1)C(=N/N=C(\C)c1ccc(OC)c(S(N)(=O)=O)c1)C(=O)N2 | 97.6% (inactive) |
| CCCSc1nc(NCCc2c[nH]c3ccccc23)c(C#N)c(-c2ccc(F)cc2)n1 | 72.3% (inactive) |
| O=c1[nH]c2ccccc2cc1CSc1cccc(Nc2nccc(-c3ccc4ccccc4c3)n2)c1 | 115% (inactive) |
| CCN(CC)c1ccnc(CNCCSC(c2ccccc2)(c2ccccc2)c2ccc(C)cc2)c1 | -87.4% (active) |
| CN(C)CCn1c2ccccc2c2nc3cc(C(F)(F)F)ccc3nc21 | 41.5% (inactive) |
| CC1(C)CC[C@]2(C(=O)Nc3ccc(Br)cc3)CC[C@]3(C)C(=CCC4[C@@]5(C)C[C@@H](O)[C@H](O)[C@@](C)(CO)C5CC[C@]43C)C2C1 (stereo partly drawn) | 4.34% (active) |
| CCC(C)(C)c1ccc(OCCCCCCN2CCN(c3ccncc3)CC2)cc1 | 38.5% (inactive) |
| COc1ccc(C(=O)/C=C/c2ccc(Cl)c(Cl)c2)cc1S(N)(=O)=O | 52.5% (inactive) |
| Cc1cc(N=C2NC(=O)CS2)n[nH]1 | 121% (inactive) |
| Cc1ccc(C(=O)CSc2nc3ccc(F)cc3c(=O)n2-c2ccc(Cl)cc2)cc1 | 46% (inactive) |
| COc1ccc(C(=O)/C=C/c2cccc(Br)c2)cc1S(N)(=O)=O | 8.53% (active) |
| Cc1sc(C(NC(=O)OCCn2c([N+](=O)[O-])cnc2C)C(F)(F)Cl)nc1-c1ccc(OC(F)(F)F)cc1 (stereo not drawn) | -84.8% (active) |
| COc1ccc(NC(=O)Cn2c3c(sc2=O)[C@H]2[C@@H](O)[C@@H](O)[C@H](O)[C@@H]2CS3)cc1 | 107% (inactive) |
